Assay outcomes from PubChem BioAssay.
KCNQ2 inh – KCNQ2 (rat) channel inhibition; AID 2156; CHO-K1 KCNQ2, FluxOR thallium flux, 20 min; hits give low values; 310,000 compounds, 1.1% hits; B-score at 10 µM; O88943;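 active = fluorescence ratio B-score at most minus 3 library SDs, with starting brightness B-score within 2 library SDs, cut at about -5.5 in these data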
KCNQ2 enhance – potentiators of rat KCNQ2 potassium channel; 310,000 compounds, 0.54% hits; AID 2239; CHO-K1 KCNQ2, FluxOR thallium flux fluorescence; hits give high values; B-score at 10 µM;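 active = fluorescence ratio B-score at least 3 SD of library B-scores, with initial fluorescence B-score within 3 of them, cut at about 5.3 in these data; same plate scores as AID 2156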;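 note: B-score of peak minus minimum over baseline fluorescence ratio after K+ and Tl+ stimulus; positive B-score means potentiation of KCNQ2 with more thallium influx and brighter signal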
Kir21 conf inh – confirmation of mouse Kir2.1 potassium channel inhibitors; Tl flux remaining, % of negative control (hits give low values), % at 10 µM; AID 2032; Kir2.1-expressing cells, FluxOR thallium flux fluorescence; hits give low values; shares compounds with KCNQ2 enhance; 2,300 compounds, 41% hits;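 active = Primary-screen hit whose thallium flux fell at least 3 control SD below untreated wells in both duplicates, with normal baseline fluorescence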
Target sequence (P35561 whole entry, looked up): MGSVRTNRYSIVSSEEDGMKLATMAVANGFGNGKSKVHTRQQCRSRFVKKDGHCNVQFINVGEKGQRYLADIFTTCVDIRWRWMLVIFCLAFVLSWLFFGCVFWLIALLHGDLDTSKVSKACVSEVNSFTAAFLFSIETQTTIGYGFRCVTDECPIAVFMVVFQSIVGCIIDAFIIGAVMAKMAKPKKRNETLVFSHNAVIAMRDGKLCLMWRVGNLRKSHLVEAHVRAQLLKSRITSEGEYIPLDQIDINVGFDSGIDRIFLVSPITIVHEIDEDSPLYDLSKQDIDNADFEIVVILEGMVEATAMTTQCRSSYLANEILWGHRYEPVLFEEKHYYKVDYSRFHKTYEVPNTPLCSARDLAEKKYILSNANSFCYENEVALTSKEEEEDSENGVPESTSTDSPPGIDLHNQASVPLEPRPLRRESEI
HEK293 ctr – counter-screen for Kir2.1 inhibitors: effect in parental HEK293 cells; shares compounds with KCNQ2 enhance; FluxOR thallium flux fluorescence; 0% = unstimulated blank wells; FluxOR signal as % of negative control (100 = no effect), % at 10 µM; 2,300 compounds, 19% hits; AID 2105;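 active = dye signal at least 3 control SD above or below untreated wells in both duplicates, raw fluorescence within 3, either direction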;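 note: percent is based on the flux ratio of peak minus minimum fluorescence over baseline F0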
CHO-K1 ctr – parental CHO-K1 activity in KCNQ2 potentiator counter-screen; activity increase over 3SD of controls, % at 10 µM; AID 2282; parental CHO-K1 cells, FluxOR thallium flux fluorescence; zero = vehicle mean+3SD, 100% = vehicle-minus-blank window; 1,200 compounds, 43% hits; shares compounds with KCNQ2 enhance;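 active = signal rise of at least 3 SD above the untreated control mean, in both duplicate wells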;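 note: counter screen of KCNQ2 potentiator hits so any rise reflects channel-independent effects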
KCNQ1 pot spec – tests whether KCNQ2 potentiators also act on human KCNQ1; shares compounds with KCNQ2 enhance; CHO KCNQ1 stable, FluxOR thallium flux fluorescence; beyond 3SD, as % of vehicle-control signal; activation over 3SD threshold, % at 10 µM; 1,200 compounds, 28% hits; AID 2283;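 active = fluorescence ratio rise of at least 3 SD of vehicle wells above their mean, in both replicate wells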
KCNQ2 pot confirm – rat KCNQ2 channel potentiator confirmation; shares compounds with KCNQ2 enhance; CHO-KCNQ2 cells, FluxOR thallium flux fluorescence; potentiation, less the hit threshold, % at 10 µM; 1,200 compounds, 68% hits;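 active = fluorescence ratio rising 3 SD or more over the vehicle control mean in both replicates, plus primary screen hit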;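 note: peak minus minimum thallium fluorescence divided by baseline after K/Tl stimulus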
Kir2-1 sel – selectivity of KCNQ2 potentiators: effect on mouse Kir2.1. HEK293 Kir2.1, FluxOR thallium flux fluorescence. activity over 3SD threshold, % at 10 µM. shares compounds with KCNQ2 enhance. 1,200 compounds, 2% hits. AID 2345;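 active = fluorescence ratio rise of at least 3 SD above the vehicle-control mean, seen in both replicates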
A number is an active result. Compounds with a hit are over-represented: about 1.6% of the library has one in this group of screens.

What do the screens show for `CC(NC(=O)c1ccc(F)cc1Cl)C1CC2CCC1C2` (stereo not drawn)?
KCNQ2 inh: inactive

What do the screens show for `CC(C)CN(C(=O)COC(=O)CNC(=O)c1sc2ccccc2c1Cl)C1CCS(=O)(=O)C1` (stereo not drawn)?
KCNQ2 inh: inactive; KCNQ2 enhance: inactive; Kir21 conf inh: inactive; HEK293 ctr: 75.0%

Results for CCCCNC(=O)CCSc1ccc(C)cc1 ?
KCNQ2 inh: inactive

Results for Nc1ccc(C(=O)N/N=C/c2cccc(Oc3ccccc3)c2)cc1 ?
KCNQ2 inh: inactive; KCNQ2 enhance: inactive; Kir21 conf inh: 55.5%; HEK293 ctr: inactive

How did CC(C)CNC(=O)c1cccc(NC(=O)COc2ccc([N+](=O)[O-])cc2)c1 do in these assays?
KCNQ2 inh: inactive; KCNQ2 enhance: inactive

What do the screens show for `CSCCC(NC(=O)c1ccc(Cl)cc1Cl)C(=O)OCC(N)=O` (stereo not drawn)?
KCNQ2 inh: inactive

Results for CCOC(=O)CSc1c(-c2ccc(Cl)cc2)[nH]c2ccccc12 ?
KCNQ2 inh: inactive

What do the screens show for `Cc1ccccc1C(=O)N(C)Cc1ccccc1`?
KCNQ2 inh: inactive

Results for Cc1ccc(OCC(O)CNCc2ccc(F)cc2)cc1 (stereo not drawn) ?
KCNQ2 inh: inactive; KCNQ2 enhance: inactive; Kir21 conf inh: 27%; HEK293 ctr: inactive

Results for CO/N=C(/CS(=O)c1ccc(Br)cc1)c1ccc(OC)cc1 (stereo not drawn) ?
KCNQ2 inh: inactive; Kir21 conf inh: 50%; HEK293 ctr: inactive

How did CN(C)CCN1C(=O)c2oc3ccccc3c(=O)c2C1c1cccc(Br)c1 (stereo not drawn) do in these assays?
KCNQ2 inh: inactive

How did COCCN=C1N[C@@H](c2ccccc2)C(C(=O)OC)=C(C)N1Cc1ccccc1 do in these assays?
KCNQ2 inh: inactive

What do the screens show for `Cc1cc(N/N=C/c2ccccc2[N+](=O)[O-])nc(-n2nc(C)cc2C)n1`?
KCNQ2 inh: inactive; KCNQ2 enhance: 5.42; Kir21 conf inh: inactive; HEK293 ctr: inactive; CHO-K1 ctr: inactive; KCNQ1 pot spec: inactive; KCNQ2 pot confirm: inactive; Kir2-1 sel: inactive

Results for COc1ccc(NC(=O)COc2ccccc2C)cc1S(=O)(=O)N1CCCCC1 ?
KCNQ2 inh: inactive

What do the screens show for `CC1CC(NS(=O)(=O)c2cc3c4c(c2)CCN4C(=O)CC3)CC(C)(C)C1` (stereo not drawn)?
KCNQ2 inh: inactive; KCNQ2 enhance: inactive

What do the screens show for `O=C(NC1CC2CCC1C2)c1ccco1` (stereo not drawn)?
KCNQ2 inh: inactive

Results for CCOc1cc(CNCc2ccncc2)cc(Br)c1OCc1ccc(F)cc1 ?
KCNQ2 inh: inactive; Kir21 conf inh: inactive; HEK293 ctr: inactive

How did CCN(CC)CC#CCC(OC)(c1ccccc1)c1ccccc1 do in these assays?
KCNQ2 inh: inactive; KCNQ2 enhance: inactive

Results for CCN1C(=NCCc2ccccn2)N[C@@H](c2cccc(F)c2)C(C(=O)OC)=C1C ?
KCNQ2 inh: inactive; KCNQ2 enhance: inactive

Results for CCC[C@H]1COCCS(=O)(=O)N1Cc1ccc(Br)cc1 ?
KCNQ2 inh: inactive; KCNQ2 enhance: inactive; Kir21 conf inh: inactive; HEK293 ctr: 128%

What do the screens show for `O=C(COc1ccccc1Cl)N1CCN(C(=O)c2ccco2)CC1`?
KCNQ2 inh: inactive; KCNQ2 enhance: inactive

Results for Clc1cccc(NCc2nnc(SCc3ccccc3)o2)c1 ?
KCNQ2 inh: inactive; KCNQ2 enhance: 22; Kir21 conf inh: inactive; HEK293 ctr: inactive; CHO-K1 ctr: 46; KCNQ1 pot spec: inactive; KCNQ2 pot confirm: inactive; Kir2-1 sel: inactive

Results for O=C(c1ccc2[nH]c(=O)c(=O)[nH]c2c1)N1CCN(Cc2ccccc2)CC1 ?
KCNQ2 inh: inactive

Results for Cc1ccc(CNCCC2=CCCCC2)cc1 ?
KCNQ2 inh: inactive; KCNQ2 enhance: inactive; Kir21 conf inh: 37.5%; HEK293 ctr: 68.5%

What do the screens show for `CCOc1cccnc1Sc1ccccc1`?
KCNQ2 inh: inactive; KCNQ2 enhance: inactive

Results for c1ccc(COc2ccc(CNCc3cccs3)cc2)cc1 ?
KCNQ2 inh: inactive; Kir21 conf inh: 10%; HEK293 ctr: 72%

Results for CC(O)CNCCCOc1cccc(Oc2ccccc2)c1 (stereo not drawn) ?
KCNQ2 inh: inactive; KCNQ2 enhance: inactive; Kir21 conf inh: 14%; HEK293 ctr: inactive

What do the screens show for `COc1cc(Cl)cc2c1Sc1ccccc1/C2=C/CCN(C)C`?
KCNQ2 inh: -7; KCNQ2 enhance: inactive; Kir21 conf inh: 35.5%; HEK293 ctr: inactive

How did COC(=O)c1ccc2c(=O)n(Cc3ccc(C(=O)NCCCN4CCC(C)CC4)cc3)c(=S)[nH]c2c1 do in these assays?
KCNQ2 inh: inactive; KCNQ2 enhance: inactive

Results for Cn1c(O)c(N=Nc2ccccc2)c2ccccc21 ?
KCNQ2 inh: inactive; KCNQ2 enhance: inactive

How did O=C(CCS(=O)(=O)c1ccc(Cl)cc1)N1CCCc2ccccc21 do in these assays?
KCNQ2 inh: inactive; KCNQ2 enhance: inactive

What do the screens show for `CC(NS(=O)(=O)OCC(Cl)(Cl)Cl)c1ccc(Br)cc1` (stereo not drawn)?
KCNQ2 inh: inactive; Kir21 conf inh: 42.0%; HEK293 ctr: inactive

Results for O=C(OCCCOC(=O)c1ccc(Br)o1)c1ccc(Br)o1 ?
KCNQ2 inh: inactive; KCNQ2 enhance: inactive

What do the screens show for `Fc1ccc(COc2ccc(Br)cc2CNCc2ccncc2)cc1`?
KCNQ2 inh: inactive

What do the screens show for `O=C1CCCN1CCCNS(=O)(=O)c1ccc(F)cc1F`?
KCNQ2 inh: inactive; KCNQ2 enhance: inactive

How did CCOc1ccc(NC(=O)C2C3CC/C=C\CCC32)cc1 (stereo not drawn) do in these assays?
KCNQ2 inh: inactive

How did CCc1c(C)nc2nc(SCc3ccccc3)[nH]n2c1=O do in these assays?
KCNQ2 inh: inactive; KCNQ2 enhance: inactive

What do the screens show for `Cc1nn(CC(=O)NCCN2CCCCC2C)c(=O)c2cc(-c3ccccc3)nn12` (stereo not drawn)?
KCNQ2 inh: inactive; KCNQ2 enhance: inactive

Results for CC(=O)N1c2ccc(S(=O)(=O)N3CCCC3C(=O)NCc3ccccc3Cl)cc2CC1C (stereo not drawn) ?
KCNQ2 inh: inactive

How did O=C(N/N=C/c1ccncc1)c1cccs1 do in these assays?
KCNQ2 inh: inactive
